Screening results (PubChem)
Tgondii IFNg – T. gondii growth inhibition with IFN-gamma, primary screen, cell-based. 69,000 compounds, 3.8% hits. AID 1259416, 2018. Toxoplasma gondii growth in IFN-gamma-treated host cells; active compounds read low. activity change, negative = inhibition, % (no concentration beside the values); in the data active = activity change below about -70%, passing the limit was not always enough;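 note: host cells are HeLa cells infected with Toxoplasma gondii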
Numbers without * were called inactive; i = inactive; ! = a repeat was not active. Shown is part of a subset that was picked to be rich in hits.

SMILES | Tgondii IFNg
CS(=O)(=O)N1CCCC12CCCN(C(=O)c1cnc[nH]1)C2 (stereo unspecified) | -9
N#Cc1nc(-c2ccc(C(F)(F)F)cc2)oc1N | -96*
O=C(c1ccc2c(c1)CCC(=O)N2Cc1ccccc1)N1CCN(c2ccc(F)cc2)CC1 | -108*
C/C=C/c1ccc2c(c1)O[C@H](CN(C)C(=O)Nc1ccc(OC)cc1)[C@H](C)CN([C@@H](C)CO)S2(=O)=O | i
COc1ccc2c(c1)OCC(Cc1ccc(O)c(OC)c1)C2=O (stereo unspecified) | 2
CCC(Sc1nc(Cc2ccc(O)cc2)c(C)[nH]1)C(=O)Nc1cc(C)on1 (stereo unspecified) | 22
O=C(CN1C(=O)CCc2cc(S(=O)(=O)N3CCCCC3)ccc21)NC1CC1 | 21
CN(Cc1n[nH]c2c1CCC2)C(=O)c1cnn2ccn(C)c12 | -4
Cc1noc(CN2CCOc3c(O)cc(-c4ccc(C)s4)cc3C2)n1 | 0
Cc1cc(C)cc(S(=O)(=O)N2CCC3(CC2)NCCN=C3NCc2ccc(F)cc2)c1 | 2
COc1ccc(-c2nc3c(s2)CN(C(=O)Nc2ccccc2OC)CC3)cc1 | 7
O=c1[nH]n(CCO)c(=O)c2cccnc12 | 77
Cc1ccc(F)c(NC(=O)c2c(O)c3cccnc3n(-c3cccc(F)c3)c2=O)c1 | -37
Cc1ccc(S(=O)(=O)Nc2nc3ccccc3nc2Nc2ccc3nsnc3c2)cc1 | -38
Cn1c(C(=O)NCc2cccc(F)c2)nc2c1CCN(S(C)(=O)=O)C2 | -9
Cn1c(=O)c2nc3ccccc3nc2n(C)c1=O | -13
COc1cccc(C(=O)N2CCN(Cc3cnn(C)c3C3CC3)CC2)c1 | -3
CN1CCCC(CN2c3ccccc3Sc3ccccc32)C1 (stereo unspecified) | 16
O=C(c1cnc(Nc2ccccc2)nc1)N1CCOC2(CNCCOC2)C1 (stereo unspecified) | -3
OCC1OC(n2cnc3c(NC4CCCC4)nc(Cl)nc32)C(O)C1O (stereo unspecified) | 2
COc1ccc(-c2nc3c(s2)CN(S(=O)(=O)c2ccccc2C)CC3)cc1 | -115*
Cc1sc2ncnc(NCc3ccco3)c2c1C | -3
CCSc1ncc(-c2nccn2Cc2cc(C(C)C)no2)cn1 | 1
Cc1ccccc1-c1ccc([C@@H]2[C@@H](CO)N3CCCCN(S(=O)(=O)Cc4ccccc4)C[C@H]23)cc1 | -60
Cc1nnnn1-c1ccc(CC(=O)NCc2cccc(OC(C)C)c2)cc1 | 53
SMILES | Tgondii IFNg
CN1Cc2c(C(=O)Nc3cccc(Cl)c3)ncn2-c2ccccc2S1(=O)=O | -7
O=C(NCc1c(Cl)cccc1Sc1ccc(Cl)cc1)c1ccc(Cl)cc1 | -102*
CC(C)n1nc(C(C)(C)C)cc1C(C)(C)C | 42
Cc1ccc(CN2C[C@@H]3C[C@H](C(=O)NC(C)C)[C@@H](C2)O3)o1 | -30
C[C@@H]1CN([C@@H](C)CO)C(=O)c2cc(NC(=O)Nc3ccccc3)ccc2O[C@H]1CN(C)Cc1ccccc1 | -28
COC(=O)c1c(NCc2ccc(OC)c(OC)c2)c2cccc(Cl)c2[nH]c1=O | -50
CCN(CC)C(=O)c1sc(NC(=O)c2ccc(OC)cc2)c(C#N)c1C | 39
COc1ccc(C(=O)NC2CCCc3c2cnn3Cc2ccccc2Cl)cc1 (stereo unspecified) | -80*
O=C(O)c1c2ccccc2nc2ccccc12 | -75*
O=c1cc(-c2ccccc2)oc2c(O)c(O)ccc12 | -92*
COc1ccc(S(=O)(=O)Nc2ccc3c(c2)C(=O)N([C@H](C)CO)C[C@@H](C)[C@H](CN(C)Cc2ccc(C(F)(F)F)cc2)OCCCC[C@@H](C)O3)cc1 | -119*
Cn1ccnc1CN1CCC2(CC(=O)N(c3ccccc3)C2)C1 (stereo unspecified) | 12
CCOC(=O)c1cnn2c1nc(Sc1cccc(OC)c1)c1ccccc12 | -22
Cc1ccc(Sc2c(Sc3ccc(C)cc3)c(=O)c2=O)cc1 | -88*
C[C@@H](C(=O)N1C[C@H]2C[C@H](O)[C@H](O)C[C@H]2C1)c1ccccc1 | 8
CC(C)c1ccc2[nH]c(=O)c(CNc3ccc4[nH]ncc4c3)cc2c1 | -82*
COc1ccc(S(=O)(=O)N(C)C[C@H]2OCCCC[C@H](C)Oc3ccc(NC(=O)Cc4ccccc4)cc3C(=O)N([C@H](C)CO)C[C@@H]2C)cc1 | -84*
Cn1c2c(ccc1=O)CC(NS(=O)(=O)c1ccc(F)cc1)CC2 (stereo unspecified) | -64
CCc1ccc(S(=O)(=O)N2CC(C(=O)N3CCCC3)C3(CCOCC3)C2)cc1 (stereo unspecified) | -47
Cc1ccc(CC(=O)Nc2ccc(-c3nc(Cn4cccn4)c(C)o3)cc2)cc1 | -39
CCc1c(C)nc(N)nc1N1N=C1SC(C)C | -13
Cc1nc(-c2ccc(Cl)cc2)sc1CCNC(=O)C(=O)Nc1ccc2c(c1)OCO2 | -90*
CC(c1cc2ccccc2s1)N(O)C(N)=O (stereo unspecified) | -68
COc1ccc(-c2cc(-c3ccccc3)c(C)c(-c3ccccc3)n2)cc1 | -50
COc1ccccc1NC(=O)N1C[C@H](O)COC[C@@H]2O[C@@H](CC(=O)N3CCC(Cc4ccccc4)CC3)CC[C@H]21 | -75*
C/C=C/c1ccc([C@@H]2[C@H](C#N)N(C(=O)NC3CCCCC3)[C@H]2CO)cc1 | -1
CCNC(=O)c1ccccc1-c1cc2ccccc2nc1OC | 2
O=C(CC1CCCCCC1)N1CCC(n2cc(-c3cccnc3)nn2)CC1 | -7
